Results from PubChem BioAssay.
Activity calls are given as the source filed them.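 How the source made its calls: active means NADPH fluorescence slope more negative than the mean of all samples by about 3 SD, 99.7% confidence; inactive means the rest.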

Each molecule was assayed against Voltage-gated potassium channel subunit beta-2 (Rattus norvegicus) (UniProt P62483) (assay: KvBeta positive modulators, primary screen, biochemical, NADPH fluorescence (AID 623;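 further: fluorescence intensity change per second fitted from 20 to 320 s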)). Details: Recombinant KvBeta, NADPH fluorescence decrease slope, 10 min; at 10 µM; hits give low values.
Chain of Voltage-gated potassium channel subunit beta-2 (Rattus norvegicus) (P62483 whole entry, looked up): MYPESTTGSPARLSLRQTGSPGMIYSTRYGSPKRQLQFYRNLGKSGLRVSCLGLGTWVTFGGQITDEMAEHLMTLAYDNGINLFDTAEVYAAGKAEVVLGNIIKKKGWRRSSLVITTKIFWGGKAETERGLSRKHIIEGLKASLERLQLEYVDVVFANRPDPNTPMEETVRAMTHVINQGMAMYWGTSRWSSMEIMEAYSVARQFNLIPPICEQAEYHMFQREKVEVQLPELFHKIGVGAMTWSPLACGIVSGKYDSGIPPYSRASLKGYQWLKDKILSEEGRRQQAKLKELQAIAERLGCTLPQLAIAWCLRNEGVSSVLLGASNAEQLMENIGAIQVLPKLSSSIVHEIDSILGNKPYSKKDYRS

NADPH fluorescence slope, inactive:
Cc1cc(C)n(-c2ccc(N3CCOCC3)nn2)n1 -7.8e-06
O=C(Nc1ccc(S(=O)(=O)N2CCc3ccccc32)cc1)c1ccc2c(c1)OCO2 -1.6e-05
Cc1ccc2occ(CN3CCN(c4ccccc4)CC3)c(=O)c2c1 -1.6e-05
Cc1ccc(S(=O)(=O)N2CCN(C(=O)CSC3CCCC3)CC2)c(C)c1 4.3e-06
Nc1nonc1-n1nnc(C(=O)c2ccccc2)c1-c1ccccc1 7.3e-06
COc1cc(C2c3c(n[nH]c3C)C(=O)N2c2ccc(C)cc2)ccc1O (stereo not given) -2.8e-05
CC(C)(C)n1nnnc1CN(Cc1ccco1)Cc1cc2cc3c(cc2[nH]c1=O)OCO3 -5.7e-05
COc1ccccc1N1CCN(S(=O)(=O)CC23CCC(CC2=O)C3(C)C)CC1 (stereo not given) -3.6e-05
CC1(C)CC(=O)C=C(NCCN2CCN(C(=O)Nc3ccccc3)CC2)C1 -4.4e-05
Cc1ccccc1OCc1nnc(SCC(=O)NCc2ccccc2)n1C 5.8e-06
CCN(CC(=O)O)S(=O)(=O)c1cc(Cl)ccc1Cl -2.7e-05
COC(=O)C1CCN(C(=O)CN2C(=O)NC(CCc3ccccc3)C2=O)CC1 (stereo not given) -2.6e-05
CCOC(=O)Cn1c(CN2CCOCC2)nc2c1c(=O)[nH]c(=O)n2C -4.7e-05
CCc1cccc(NC(=O)CN(C)S(=O)(=O)c2cccc3nsnc23)c1 -6.7e-05
O=C(Cn1ncc2c(=O)oc3ccccc3c21)Nc1nc2ccccc2s1 -8.1e-05
